# Hit rate of the full screen: of about 1,300 compounds, about 460 (35%) were called active. Inconclusive results (about 39%) are left out. The list shows a part of the results. Unmarked numbers belong to inactive results. Calls come from the whole dose curve; as a rule, active = well fitted inhibition curve with a large enough effect; inconclusive = small, poorly fitted or top-dose-only effect; inactive = flat fitted curve, though single readings scatter.
# Target: Protein phosphatase EYA2 (Homo sapiens) (UniProt O00167)
# Sequence (O00167 whole entry, looked up): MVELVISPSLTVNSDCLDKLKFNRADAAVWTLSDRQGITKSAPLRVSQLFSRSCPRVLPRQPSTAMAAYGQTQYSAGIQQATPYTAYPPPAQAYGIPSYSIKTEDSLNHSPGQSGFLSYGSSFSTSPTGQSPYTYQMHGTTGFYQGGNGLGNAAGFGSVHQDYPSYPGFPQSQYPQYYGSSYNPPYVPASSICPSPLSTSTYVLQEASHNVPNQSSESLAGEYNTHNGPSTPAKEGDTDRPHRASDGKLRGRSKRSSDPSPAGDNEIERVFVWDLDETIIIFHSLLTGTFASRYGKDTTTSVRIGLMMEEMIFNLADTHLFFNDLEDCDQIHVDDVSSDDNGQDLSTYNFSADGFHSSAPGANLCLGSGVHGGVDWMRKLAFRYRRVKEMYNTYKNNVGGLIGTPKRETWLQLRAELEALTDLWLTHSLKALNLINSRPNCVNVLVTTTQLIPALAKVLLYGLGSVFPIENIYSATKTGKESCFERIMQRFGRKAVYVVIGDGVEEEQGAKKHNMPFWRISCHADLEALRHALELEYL
# Assay: qHTS for Inhibitors of the Phosphatase Activity of Eya2: Confirmatory Assay for Cherry-picked Compounds; note: nearly all actives have a fitted effect of over 65% in size;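 for activity change, negative = inhibition: 0% = DMSO wells and -100% = EGTA control giving full inhibition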
# Details: purified EYA2 phosphatase activity, qHTS confirmation; series mostly up to 46.1 µM; activity change, negative = inhibition: at the top concentration
# Summary of the method: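 Eya2 (0.2 uM working solution) preincubated 10 min at room temperature with compound in pH 7.5 HEPES buffer with MgCl2, BSA, DTT. OMFP added (50 uM working solution), 10 min more; fluorescence 485/525 nm, normalized to EGTA and DMSO.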
# Potency is the fitted concentration of half-maximal effect.
Compound,"activity change, negative = inhibition [%]",Potency
Cc1cc(=O)n2[nH]c(Nc3cccc(Cl)c3)nc2n1,-20.9,
Oc1c(Cl)cc(CN2CCOCC2)c2cccnc12,,0.478 µM (active)
N#C/C(=C\c1ccc(OC(=O)c2ccc(Br)s2)cc1)c1nc2ccccc2[nH]1,-29.8,
Cc1nc(COC(=O)c2c(C)nn(-c3ccccc3)c2C)cs1,-8.52,
CCc1nc2ccc(C(=O)NCCCN(C)C)cn2c1N(C)Cc1ccc(OC)cc1,-5.22,
O=c1c2ccccc2nnn1CSc1nnc(C2COc3ccccc3O2)n1-c1ccccc1 (stereo not drawn),-29.4,
Cc1cnc2c(C)ccc(C)c2c1/C=C/c1ccc(N(C)C)cc1,,6.01 µM (active)
CCOc1ccc(S(=O)(=O)NCc2ccc(C)cc2)c2cccnc12,-14.1,
O=C(CC(=O)c1c(F)cccc1Cl)c1ccccc1O,-12.4,
CSc1ccc(CNc2ncc(-c3cccc([N+](=O)[O-])c3)n2C)cc1,,19 µM (active)
O=C(NCc1ccccc1)c1ccc2nc(-c3ccco3)c(-c3ccco3)nc2c1,,8.49 µM (active)
O=C(Oc1ccc(C(=S)N2CCOCC2)cc1)c1ccccc1,,16.9 µM (active)
O=C(Cn1c(S(=O)(=O)Cc2ccccc2)nc2ccccc21)N1CCCCC1,-2.49,
Cn1nnnc1SCC(=O)Nc1ccc2c(c1)OCO2,-11,
CCSc1nnc(-c2ccc(S(=O)(=O)N3CCOCC3)cc2)n1C,2.37,
Cn1cccc1/C=N/N1CCN(Cc2cccc3ccccc23)CC1,,15.1 µM (active)
O=C(CSc1nnc2c(Cl)cc(Cl)cn12)NC1CCS(=O)(=O)C1 (stereo not drawn),-4.62,
CN(CCCc1cnc[nH]1)C(=S)NCCCN(Cc1ccc(Cl)cc1)c1ccc(Br)cn1,,19 µM (active)
O=C(O)c1cc(-c2ccc(/C=C3\NC(=O)N(c4ccc(Cl)cc4)C3=O)o2)ccc1Cl,,8.49 µM (active)
Oc1c(Br)cc(Br)cc1CNc1cccc2cccnc12,,7.57 µM (active)
CNC(=O)c1ccc(Nc2nnc(-c3ccc(C(N)=O)cc3)c3ccccc23)cc1,,4.78 µM (active)
O=C(O)c1ccccc1-c1ccccc1C(=O)Nc1ccc2oc(=O)c3ccccc3c2c1,,8.49 µM (active)
CCc1nnc2c(N(C)C)nc3ccccc3n12,,15.1 µM (active)
CN1N/C(=C\c2ccccc2)N=C2C(=O)N(C)C(=O)N=C21,,12 µM (active)

Compound,"activity change, negative = inhibition [%]",Potency
CN(C)c1ccc(N=Nc2ccnc3ccccc23)cc1,,3.38 µM (active)
NC(=O)c1ccc(NC(=O)COC(=O)/C=C/c2ccc(Br)o2)cc1,-25.7,
CCCC(=O)NC(c1ccc(OC)c(OC)c1)c1cc(Cl)c2cccnc2c1O (stereo not drawn),,2.69 µM (active)
Cc1nc(C)c(-c2csc(Nc3ccc(O)c(C(=O)O)c3)n2)s1,,19 µM (active)
CCN(Cc1cccc(S(=O)(=O)O)c1)c1ccc(C(=C2C=CC(=[N+](CC)Cc3cccc(S(=O)(=O)O)c3)C=C2)c2ccccc2S(=O)(=O)[O-])cc1,,9.53 µM (active)
CCN(CC)C(=O)CC(c1ccc(OC)cc1)c1c(OC)cc(OC)c2ccc(=O)oc12 (stereo not drawn),-8.28,
Cc1ccc(Nc2nnc(SCC(=O)c3c(N)n(C4CC4)c(=O)[nH]c3=O)s2)cc1C,-26.1,
Cc1ccc(C(=O)Oc2ccc(C(=S)N3CCOCC3)cc2)cc1,,1.2 µM (active)
N#C/C(=C\c1ccc(OC(=O)c2ccc(Cl)s2)cc1)c1nc2ccccc2[nH]1,-24.6,
O=C(/C=C/c1ccccc1)Oc1cccc2cccnc12,,6.75 µM (active)
O=C(CSc1nc(-c2ccccc2)nc2c1Cc1ccccc1O2)Nc1ccc(C(=O)O)cc1,,7.57 µM (active)
Cc1ccc(NC(=S)N2CCc3[nH]c4ccccc4c3C2)cc1,-30,
Cc1cccc2cn[nH]c12,-0.6,
COc1ccc(OC)c(Nc2nc(-c3sc(N)nc3C)cs2)c1,,8.49 µM (active)
Cc1ccc(C2CC(c3ccc(Br)cc3)=NN2C(=O)CSC2=NN3CCCC(=O)N=C3S2)cc1 (stereo not drawn),-26.2,
O=C(CCCl)Nc1cccc2cccnc12,,15.1 µM (active)
COc1ccc(C(=O)CC(=O)Nc2ccc([N+](=O)[O-])cc2)cc1,-14.9,
O=C(Oc1ccc2c(c1)OCC2=O)c1ccccc1,,4.78 µM (active)
O=C(/C=C/c1ccccc1)Oc1ccc(C(=S)N2CCOCC2)cc1,,1.51 µM (active)
Cc1ccc(Nc2nc(N)nc(CSc3nnc(C)s3)n2)cc1,-27.8,
Cc1n[nH]c(=S)n(NC(=O)CC(=O)Nn2c(=S)[nH]nc(C)c2=O)c1=O,,1.51 µM (active)
CCN(CC)c1ccc(/C=C/c2c(C)cnc3ccc(C)cc23)cc1,,8.49 µM (active)
CCOC(=O)N1CCC(NC(=O)c2cc3c(-c4ccccc4F)nn(C)c3s2)CC1,-14.8,
O=C(Cn1c(C(=O)N2CCc3ccccc3C2)cc2sccc21)c1ccccc1,-25.1,

Compound,"activity change, negative = inhibition [%]",Potency
CCCNC(=O)C1(C)CCN(Cc2cccc(OC(=O)c3ccccc3)c2)C1 (stereo not drawn),-16.6,
NNC(=O)c1nc[nH]c1C(=O)Nc1ccccn1,,8.49 µM (active)
O=S(=O)(Nc1nccs1)c1ccc(NCc2cc(Br)cc(Br)c2O)cc1,,1.07 µM (active)
O=C(Nc1ccc(F)cc1)c1nc[nH]c1C(=O)O,,15.1 µM (active)
O=C(Oc1ccc(C(=S)N2CCCCC2)cc1)c1ccccc1F,,13.5 µM (active)
S=c1[nH]nc(-c2ccccn2)n1/N=C/c1ccc(Br)s1,,16.9 µM (active)
Cc1[nH]n(-c2cccc3ccccc23)c(=O)c1C=Nc1ccc2[nH]c(=O)[nH]c2c1,,7.57 µM (active)
O=C(NN1C(=O)/C(=C\c2ccc(O)c([N+](=O)[O-])c2)SC1=S)c1ccccc1Cl,,12 µM (active)
O=C1c2ccccc2C(=O)c2c(Nc3ccc(CCO)cc3)ccc(O)c21,,6.01 µM (active)
Cc1cc(OC(=O)c2ccc(Cl)cc2)cc(=O)n1C,,2.39 µM (active)
Nc1nc2c(c(=O)[nH]1)C(c1cccc3ccccc13)C1=C(N2)c2ccccc2C1=O (stereo not drawn),,7.57 µM (active)
COc1ccccc1OCC(=O)Nc1ccc(C(=O)Nc2ccccc2C(=O)O)cc1,,16.9 µM (active)
CCOC(=O)c1nn2c(C(F)(F)F)cc(-c3ccc(OC)cc3)nc2c1Br,,12 µM (active)
O=C(Nc1nc2c(F)cc(F)cc2s1)c1ccc([N+](=O)[O-])o1,-27.1,
CC1CCN(C2=C(NS(=O)(=O)c3ccc(Br)cc3)C(=O)c3ccccc3C2=O)CC1,,3.79 µM (active)
CCOC(=O)C1=C(N)Oc2c(oc(CO)cc2=O)C1c1ccc(Cl)cc1 (stereo not drawn),-29.1,
Cc1ccc(C(=O)N/C(=C\c2ccco2)C(=O)NCCCn2ccnc2)cc1,,4.26 µM (active)
Nc1[nH]nc2ncc3cc4ccccc4nc3c12,,15.1 µM (active)
CCOc1ccc(NC(=O)COc2cccc3cccnc23)cc1S(=O)(=O)N1CCCC1,,19 µM (active)
O=C(OCC(=O)c1ccc(Cl)cc1Cl)c1ccccn1,,19 µM (active)
COc1cc(OC)c(OC)cc1CCC(C)NCCC(c1ccccc1)c1ccccc1 (stereo not drawn),,8.49 µM (active)
NC(=O)c1c(NC(=O)c2ccc(N3C(=O)CCC3=O)cc2)sc2c1CCCC2,,1.51 µM (active)
O=C(O)c1cccc2cccc(-c3c4ccc(=O)c(O)c-4oc4c(O)c(O)ccc34)c12,,3.79 µM (active)
CCCC[C@@]1(C2CCCC2)Cc2cc(OCC(=O)O)c(Cl)c(Cl)c2C1=O,-29,

Compound,"activity change, negative = inhibition [%]",Potency
Cc1cc(C)n2nc(C(=O)NC3CCCc4ccccc43)nc2n1 (stereo not drawn),-9.93,
CNc1cccc2c1C(=O)c1ccccc1C2=O,,1.69 µM (active)
Cc1cc2oc(C(=O)N3CCN(Cc4ccccc4)CC3)c(C)c2cc1C,-28.7,
COc1ccc(N=C2SC(C(=O)N3CCN(c4ccc([N+](=O)[O-])cc4)CC3)CC(=O)N2C)cc1 (stereo not drawn),-14.5,
CN(Cc1ccccc1F)c1nc(-c2cccnc2)nc2ccccc12,-29,
Cc1cccc(N2CC(C(=O)OCC(=O)c3ccc(OC(=O)c4cccs4)cc3)CC2=O)c1C (stereo not drawn),,9.53 µM (active)
CCc1cc2c(=O)[nH]c(-c3ccccn3)nc2s1,,1.69 µM (active)
CCOc1cc(C(=O)NC(C)CCc2ccccc2)cc(OCC)c1OCC (stereo not drawn),13.9,
COc1cnc(-c2ccccn2)nc1Oc1ccc(C(C)(C)C)cc1,,3.79 µM (active)
Cc1ccc(NC(=O)c2[nH]cnc2C(=O)NN)cc1,,15.1 µM (active)
CCOC(=O)CNC(=O)C1CCCN(c2ncccn2)C1 (stereo not drawn),0.81,
Cc1ccc(-n2[nH]c(C)c(C=Nc3ccc(S(=O)(=O)Nc4nccs4)cc3)c2=O)cc1C,,8.49 µM (active)
CCNc1ccc2noc3c2c1C(=O)c1ccccc1-3,,6.75 µM (active)
CC(C(=O)c1ccc(Br)cc1)[n+]1cccc2ccccc21 (stereo not drawn),24.3,
CCn1c(SCC(=O)N2CCN(c3ccccc3)CC2)nc2c(c1=O)SC(C)C2 (stereo not drawn),-26.4,
CC(=O)Nc1ccc(S(=O)(=O)Nc2ccc(N3CCCCC3)cc2)cc1,,8.49 µM (active)
CC(C)Cc1nc2oc3c(=O)[nH]cnc3c2c2c1CCC2,,19 µM (active)
CC(C)Nc1nnc(SCC(=O)Nc2ccc3c(c2)C(=O)c2ccccc2C3=O)s1,,6.75 µM (active)
CC1CS(=O)(=O)CCN1N=Cc1ccc([N+](=O)[O-])o1 (stereo not drawn),-2.82,
Cc1cnc2ccc(I)cc2c1/C=C/c1ccc(N(C)C)cc1,,7.57 µM (active)
N#Cc1c(N)n(-c2ccc(C(=O)O)cc2)c2nc3ccccc3nc12,,16.9 µM (active)

# From PubChem BioAssay AID720540 (National Center for Advancing Translational Sciences (NCATS), 2013)
